Holding throughout (experiment): DAPPL (digital affinity profiling via proximity ligation, sequencing); 10 mM Tris-HCl pH 7.5, 50 mM NaCl, 1 mM DTT, 4% glycerol, room temperature, 30 min; GST-TFs on glutathione beads, 16-mer random dsDNA library, 0.1% formaldehyde crosslink after washing; high values mean tight binding
For one experiment, the target named is T1, FLI1 (Homo sapiens, UniProt Q01543 1-452).
T1 sequence: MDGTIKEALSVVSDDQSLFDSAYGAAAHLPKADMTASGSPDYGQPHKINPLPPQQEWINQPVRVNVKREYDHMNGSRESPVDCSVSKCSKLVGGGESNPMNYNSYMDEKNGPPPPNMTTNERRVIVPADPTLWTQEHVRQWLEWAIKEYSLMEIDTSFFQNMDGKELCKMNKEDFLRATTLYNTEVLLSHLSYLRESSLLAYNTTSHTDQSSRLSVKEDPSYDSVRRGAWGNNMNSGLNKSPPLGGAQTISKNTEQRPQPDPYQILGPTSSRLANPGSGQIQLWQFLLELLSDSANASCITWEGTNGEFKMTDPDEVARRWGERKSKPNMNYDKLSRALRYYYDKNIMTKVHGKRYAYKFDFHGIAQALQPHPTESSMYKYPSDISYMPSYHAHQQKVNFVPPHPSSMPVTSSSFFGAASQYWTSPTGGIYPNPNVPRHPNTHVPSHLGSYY
Particulars: protein: recombinant; tags: N-terminal GST; dsDNA, one strand shown. In short, it runs like this: (§1)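 The binding signal reported is, for every hexamer, its read frequency for a factor over its read frequency for the tag-only sample. Reads came from pools of yeast-expressed, GST-fused human transcription factors on glutathione beads, barcoded with DNA and mixed with that sample, which were incubated with 200 nmole of a random double-stranded 16-mer DNA library in Tris/NaCl/DTT/glycerol buffer at room temperature for 30 min. After washing, the pools were crosslinked with 0.1% formaldehyde, proximity-ligated with BsaI/T4 ligase for 1 h at 37 °C, PCR-amplified and sequenced on an Illumina NextSeq500.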

The target of a further experiment is T2, ELK1 (Homo sapiens, UniProt P19419 1-428).
T2 sequence: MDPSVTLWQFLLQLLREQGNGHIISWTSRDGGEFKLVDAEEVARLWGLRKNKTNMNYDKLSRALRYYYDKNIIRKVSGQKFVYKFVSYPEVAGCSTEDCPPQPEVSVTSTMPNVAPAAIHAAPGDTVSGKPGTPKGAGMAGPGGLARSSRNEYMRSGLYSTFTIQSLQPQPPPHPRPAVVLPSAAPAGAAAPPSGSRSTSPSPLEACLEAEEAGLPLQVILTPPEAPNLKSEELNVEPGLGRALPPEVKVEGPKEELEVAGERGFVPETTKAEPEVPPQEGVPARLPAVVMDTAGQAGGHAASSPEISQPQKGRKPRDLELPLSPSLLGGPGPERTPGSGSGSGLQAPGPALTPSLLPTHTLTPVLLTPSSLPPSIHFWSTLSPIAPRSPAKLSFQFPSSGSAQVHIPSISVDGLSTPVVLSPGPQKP
The following applies: protein: recombinant; tags: N-terminal GST; dsDNA, one strand shown. In short, it runs like this: as §1

For a further experiment, the target named is T3, GABPA (Homo sapiens, UniProt Q06546 1-454).
T3 sequence: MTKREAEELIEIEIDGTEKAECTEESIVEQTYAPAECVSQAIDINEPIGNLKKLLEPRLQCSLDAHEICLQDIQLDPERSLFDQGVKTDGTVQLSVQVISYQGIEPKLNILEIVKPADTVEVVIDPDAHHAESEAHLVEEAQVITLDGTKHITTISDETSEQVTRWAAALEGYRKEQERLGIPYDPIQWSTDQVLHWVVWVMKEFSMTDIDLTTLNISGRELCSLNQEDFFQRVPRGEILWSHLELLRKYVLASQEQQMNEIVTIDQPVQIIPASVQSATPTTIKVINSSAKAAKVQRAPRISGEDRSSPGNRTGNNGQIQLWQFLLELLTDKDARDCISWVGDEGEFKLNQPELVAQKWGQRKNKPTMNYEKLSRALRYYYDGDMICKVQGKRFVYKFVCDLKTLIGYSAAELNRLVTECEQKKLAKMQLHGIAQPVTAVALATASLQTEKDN
Particulars: protein: recombinant; tags: N-terminal GST; dsDNA, one strand shown. In outline:
as §1

The target of another experiment is T4, ERG (Homo sapiens, UniProt P11308 1-479).
T4 sequence: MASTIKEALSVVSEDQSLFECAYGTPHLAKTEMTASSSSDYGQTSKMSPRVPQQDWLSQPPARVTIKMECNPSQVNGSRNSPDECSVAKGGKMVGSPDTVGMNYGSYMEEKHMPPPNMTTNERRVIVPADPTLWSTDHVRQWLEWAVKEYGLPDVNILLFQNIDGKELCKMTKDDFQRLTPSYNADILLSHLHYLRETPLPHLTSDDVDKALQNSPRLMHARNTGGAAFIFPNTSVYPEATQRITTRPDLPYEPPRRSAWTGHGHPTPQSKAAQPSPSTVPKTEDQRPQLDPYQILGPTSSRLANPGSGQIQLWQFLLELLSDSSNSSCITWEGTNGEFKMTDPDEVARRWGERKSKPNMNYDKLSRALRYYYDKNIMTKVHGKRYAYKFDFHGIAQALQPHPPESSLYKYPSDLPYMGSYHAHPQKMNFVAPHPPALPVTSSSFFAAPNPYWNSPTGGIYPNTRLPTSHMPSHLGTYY
The following applies: protein: recombinant; tags: N-terminal GST; dsDNA, one strand shown. In outline: as §1

In a further experiment the target is ELF1 (Homo sapiens, UniProt P32519 1-619). Particulars: protein: recombinant; tags: N-terminal GST; dsDNA, one strand shown. In outline: as §1
In a further experiment the target is T5, EHF (Homo sapiens, UniProt Q9NZC4 1-300).
T5 sequence: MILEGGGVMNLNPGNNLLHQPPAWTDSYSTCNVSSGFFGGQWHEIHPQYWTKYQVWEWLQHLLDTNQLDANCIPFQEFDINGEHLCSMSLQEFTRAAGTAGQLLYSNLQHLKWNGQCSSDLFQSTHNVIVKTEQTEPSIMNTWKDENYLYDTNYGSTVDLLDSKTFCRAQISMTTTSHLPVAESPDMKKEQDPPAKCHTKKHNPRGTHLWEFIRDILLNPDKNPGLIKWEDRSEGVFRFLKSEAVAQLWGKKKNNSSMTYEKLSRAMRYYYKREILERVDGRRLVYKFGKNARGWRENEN
The following applies: protein: recombinant; tags: N-terminal GST; dsDNA, one strand shown. In short, it runs like this:
as §1

The next experiment addresses SPI1 (Homo sapiens, UniProt P17947 1-270). The following applies: protein: recombinant; tags: N-terminal GST; dsDNA, one strand shown. In short, it runs like this: as §1
A further experiment addresses SPIB (Homo sapiens, UniProt Q01892 1-262). The following applies: protein: recombinant; tags: N-terminal GST; dsDNA, one strand shown. In short, it runs like this: as §1
The next experiment concerns the target T6, ELK3 (Homo sapiens, UniProt P41970 1-407).
T6 sequence: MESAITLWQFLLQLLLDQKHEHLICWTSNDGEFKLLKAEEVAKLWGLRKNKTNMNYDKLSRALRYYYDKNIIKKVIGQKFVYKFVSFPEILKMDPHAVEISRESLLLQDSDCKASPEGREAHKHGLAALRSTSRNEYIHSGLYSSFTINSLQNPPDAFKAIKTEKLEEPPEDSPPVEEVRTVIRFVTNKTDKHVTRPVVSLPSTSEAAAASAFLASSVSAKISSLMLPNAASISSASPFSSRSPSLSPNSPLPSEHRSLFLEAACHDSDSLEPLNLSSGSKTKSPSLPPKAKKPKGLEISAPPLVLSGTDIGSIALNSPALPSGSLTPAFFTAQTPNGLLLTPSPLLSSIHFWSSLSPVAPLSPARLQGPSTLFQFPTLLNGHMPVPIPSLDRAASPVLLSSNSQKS
Particulars: protein: recombinant; tags: N-terminal GST; dsDNA, one strand shown. In outline: as §1

In a further experiment the target is T7, FEV (Homo sapiens, UniProt Q99581 1-238).
T7 sequence: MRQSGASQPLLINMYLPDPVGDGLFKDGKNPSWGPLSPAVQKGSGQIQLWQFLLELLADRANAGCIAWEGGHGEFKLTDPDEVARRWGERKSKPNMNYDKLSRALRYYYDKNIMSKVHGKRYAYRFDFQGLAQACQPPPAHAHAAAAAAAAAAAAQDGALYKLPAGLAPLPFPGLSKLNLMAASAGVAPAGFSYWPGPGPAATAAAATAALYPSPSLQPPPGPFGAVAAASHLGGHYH
The following applies: protein: recombinant; tags: N-terminal GST; dsDNA, one strand shown. In short, it runs like this: as §1

The target in a further experiment is ETV5 (Homo sapiens, UniProt P41161 1-510). The following applies: protein: recombinant; tags: N-terminal GST; dsDNA, one strand shown. In short, it runs like this: as §1
A further experiment has as its target HSF1 (Homo sapiens, UniProt Q00613 1-529). The following applies: protein: recombinant; tags: N-terminal GST; chain copies: 3; dsDNA, one strand shown. In outline:
as §1

For the next experiment, the target named is T8, SPIC (Homo sapiens, UniProt Q8N5J4 1-248).
T8 sequence: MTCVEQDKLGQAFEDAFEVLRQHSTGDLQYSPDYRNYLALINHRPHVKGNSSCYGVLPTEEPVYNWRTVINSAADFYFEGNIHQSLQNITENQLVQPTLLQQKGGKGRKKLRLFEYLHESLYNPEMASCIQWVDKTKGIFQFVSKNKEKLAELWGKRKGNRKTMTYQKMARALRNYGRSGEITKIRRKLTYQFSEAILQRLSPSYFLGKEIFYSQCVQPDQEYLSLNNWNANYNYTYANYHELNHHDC
The following applies: protein: recombinant; tags: N-terminal GST; dsDNA, one strand shown. In outline: as §1

The target in a further experiment is ELF4 (Homo sapiens, UniProt Q99607 1-663). Particulars: protein: recombinant; tags: N-terminal GST; dsDNA, one strand shown. In outline: as §1
For another experiment, the target named is T9, ELK4 (Homo sapiens, UniProt P28324-2 1-405).
T9 sequence: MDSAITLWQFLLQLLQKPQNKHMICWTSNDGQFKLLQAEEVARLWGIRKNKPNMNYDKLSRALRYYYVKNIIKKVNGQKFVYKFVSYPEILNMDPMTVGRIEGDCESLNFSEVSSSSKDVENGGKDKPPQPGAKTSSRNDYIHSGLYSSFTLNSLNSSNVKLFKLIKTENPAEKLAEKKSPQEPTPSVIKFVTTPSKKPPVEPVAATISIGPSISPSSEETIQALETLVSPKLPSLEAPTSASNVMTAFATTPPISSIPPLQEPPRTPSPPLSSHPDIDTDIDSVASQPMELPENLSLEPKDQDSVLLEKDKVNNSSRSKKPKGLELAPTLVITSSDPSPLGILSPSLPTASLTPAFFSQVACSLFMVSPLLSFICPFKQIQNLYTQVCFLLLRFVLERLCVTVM
The following applies: protein: recombinant; tags: N-terminal GST; dsDNA, one strand shown. In outline: as §1

The target in the next experiment is T10, ETV2 (Homo sapiens, UniProt O00321 1-342).
T10 sequence: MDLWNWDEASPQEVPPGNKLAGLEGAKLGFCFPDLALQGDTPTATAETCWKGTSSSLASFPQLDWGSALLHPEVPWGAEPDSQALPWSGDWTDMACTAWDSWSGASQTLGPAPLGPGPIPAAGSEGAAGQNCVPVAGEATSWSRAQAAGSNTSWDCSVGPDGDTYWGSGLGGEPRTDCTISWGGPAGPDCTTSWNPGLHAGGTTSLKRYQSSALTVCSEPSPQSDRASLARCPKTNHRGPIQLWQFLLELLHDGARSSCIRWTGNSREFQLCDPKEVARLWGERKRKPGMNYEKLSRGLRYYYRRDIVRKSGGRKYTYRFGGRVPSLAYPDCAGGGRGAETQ
The following applies: protein: recombinant; tags: N-terminal GST; dsDNA, one strand shown. In outline:
as §1

The target of another experiment is CRX (Homo sapiens, UniProt O43186 1-299). Particulars: protein: recombinant; tags: N-terminal GST; dsDNA, one strand shown. In short, it runs like this:
as §1

A further experiment concerns the target ETV1 (Homo sapiens, UniProt P50549 1-477). Particulars: protein: recombinant; tags: N-terminal GST; dsDNA, one strand shown. In short, it runs like this:
as §1

Chain of ELF1 (P32519 whole entry): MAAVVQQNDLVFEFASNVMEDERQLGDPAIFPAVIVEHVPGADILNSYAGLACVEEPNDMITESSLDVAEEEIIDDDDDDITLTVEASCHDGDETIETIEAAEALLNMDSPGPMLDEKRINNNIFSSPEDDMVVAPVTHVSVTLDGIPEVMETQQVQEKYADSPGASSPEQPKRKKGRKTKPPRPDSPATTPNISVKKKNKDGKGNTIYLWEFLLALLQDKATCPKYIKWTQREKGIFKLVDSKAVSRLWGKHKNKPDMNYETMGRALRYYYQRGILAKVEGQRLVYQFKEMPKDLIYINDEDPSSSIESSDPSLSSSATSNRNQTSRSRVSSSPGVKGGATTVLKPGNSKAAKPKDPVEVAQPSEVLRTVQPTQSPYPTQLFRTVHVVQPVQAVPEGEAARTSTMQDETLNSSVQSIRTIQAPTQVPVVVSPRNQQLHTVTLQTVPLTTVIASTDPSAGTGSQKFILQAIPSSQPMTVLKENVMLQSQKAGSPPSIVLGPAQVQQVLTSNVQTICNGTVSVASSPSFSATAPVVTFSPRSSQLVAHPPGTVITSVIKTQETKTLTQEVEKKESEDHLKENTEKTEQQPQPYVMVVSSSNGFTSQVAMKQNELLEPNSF
Chain of ETV1 (P50549 whole entry): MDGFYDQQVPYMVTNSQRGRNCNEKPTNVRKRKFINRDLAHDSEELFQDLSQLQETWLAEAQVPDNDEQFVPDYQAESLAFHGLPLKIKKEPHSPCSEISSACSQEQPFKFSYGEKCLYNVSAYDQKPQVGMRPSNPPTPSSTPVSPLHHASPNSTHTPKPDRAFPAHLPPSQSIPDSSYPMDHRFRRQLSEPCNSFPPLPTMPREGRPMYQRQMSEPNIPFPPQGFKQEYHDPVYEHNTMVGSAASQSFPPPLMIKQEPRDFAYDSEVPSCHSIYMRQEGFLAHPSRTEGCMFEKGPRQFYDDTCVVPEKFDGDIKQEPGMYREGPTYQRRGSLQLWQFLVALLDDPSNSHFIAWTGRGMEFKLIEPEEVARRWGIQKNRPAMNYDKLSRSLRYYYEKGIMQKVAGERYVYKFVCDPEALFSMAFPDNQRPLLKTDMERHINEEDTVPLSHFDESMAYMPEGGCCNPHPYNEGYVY
Chain of CRX (O43186 whole entry): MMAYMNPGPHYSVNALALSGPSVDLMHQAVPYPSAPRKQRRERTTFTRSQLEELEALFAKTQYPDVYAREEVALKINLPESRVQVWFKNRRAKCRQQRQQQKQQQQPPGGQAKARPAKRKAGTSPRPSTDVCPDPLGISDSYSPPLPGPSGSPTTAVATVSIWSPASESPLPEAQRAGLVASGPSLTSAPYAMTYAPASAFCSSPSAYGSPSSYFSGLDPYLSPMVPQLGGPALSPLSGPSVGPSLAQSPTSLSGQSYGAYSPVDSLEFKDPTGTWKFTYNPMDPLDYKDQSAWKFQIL
Chain of SPIB (Q01892 whole entry): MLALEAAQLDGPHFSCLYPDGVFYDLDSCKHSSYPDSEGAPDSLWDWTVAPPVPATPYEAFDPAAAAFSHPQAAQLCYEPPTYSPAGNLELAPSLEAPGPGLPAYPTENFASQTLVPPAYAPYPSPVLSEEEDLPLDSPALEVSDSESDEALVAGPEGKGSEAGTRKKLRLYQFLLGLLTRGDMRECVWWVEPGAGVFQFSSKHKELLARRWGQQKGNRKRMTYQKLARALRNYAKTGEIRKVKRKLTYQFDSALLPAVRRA
Chain of ELF4 (Q99607 whole entry): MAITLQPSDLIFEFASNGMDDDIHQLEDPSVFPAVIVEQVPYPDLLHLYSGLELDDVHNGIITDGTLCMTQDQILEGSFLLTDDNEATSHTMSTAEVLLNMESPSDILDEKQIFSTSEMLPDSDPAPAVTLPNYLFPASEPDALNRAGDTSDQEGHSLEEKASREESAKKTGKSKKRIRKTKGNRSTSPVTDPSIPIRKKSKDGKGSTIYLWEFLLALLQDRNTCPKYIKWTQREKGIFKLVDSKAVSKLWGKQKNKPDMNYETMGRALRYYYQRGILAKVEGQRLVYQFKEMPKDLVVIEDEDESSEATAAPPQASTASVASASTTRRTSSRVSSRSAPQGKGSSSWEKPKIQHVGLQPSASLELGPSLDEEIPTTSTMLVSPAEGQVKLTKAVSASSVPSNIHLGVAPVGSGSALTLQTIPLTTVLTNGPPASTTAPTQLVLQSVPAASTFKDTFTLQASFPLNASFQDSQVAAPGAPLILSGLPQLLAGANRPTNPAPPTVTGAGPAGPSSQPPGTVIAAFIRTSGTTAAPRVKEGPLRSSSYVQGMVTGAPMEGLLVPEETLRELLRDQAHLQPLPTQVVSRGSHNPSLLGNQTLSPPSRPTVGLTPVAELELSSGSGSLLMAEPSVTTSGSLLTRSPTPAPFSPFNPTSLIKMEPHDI
Chain of ETV5 (P41161 whole entry): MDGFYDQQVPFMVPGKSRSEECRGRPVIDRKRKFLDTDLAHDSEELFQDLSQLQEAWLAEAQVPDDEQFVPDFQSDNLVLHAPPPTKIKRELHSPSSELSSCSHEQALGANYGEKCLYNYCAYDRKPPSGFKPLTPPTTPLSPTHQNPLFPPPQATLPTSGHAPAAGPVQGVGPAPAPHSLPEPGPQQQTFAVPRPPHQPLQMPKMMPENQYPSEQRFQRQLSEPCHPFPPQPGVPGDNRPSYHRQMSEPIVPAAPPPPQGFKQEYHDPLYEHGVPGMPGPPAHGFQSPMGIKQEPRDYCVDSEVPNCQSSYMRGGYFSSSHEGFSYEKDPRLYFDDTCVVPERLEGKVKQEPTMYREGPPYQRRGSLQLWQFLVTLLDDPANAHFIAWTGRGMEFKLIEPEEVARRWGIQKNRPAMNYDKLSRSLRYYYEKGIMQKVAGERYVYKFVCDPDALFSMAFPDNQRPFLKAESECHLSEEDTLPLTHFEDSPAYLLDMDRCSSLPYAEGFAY
Chain of HSF1 (Q00613 whole entry): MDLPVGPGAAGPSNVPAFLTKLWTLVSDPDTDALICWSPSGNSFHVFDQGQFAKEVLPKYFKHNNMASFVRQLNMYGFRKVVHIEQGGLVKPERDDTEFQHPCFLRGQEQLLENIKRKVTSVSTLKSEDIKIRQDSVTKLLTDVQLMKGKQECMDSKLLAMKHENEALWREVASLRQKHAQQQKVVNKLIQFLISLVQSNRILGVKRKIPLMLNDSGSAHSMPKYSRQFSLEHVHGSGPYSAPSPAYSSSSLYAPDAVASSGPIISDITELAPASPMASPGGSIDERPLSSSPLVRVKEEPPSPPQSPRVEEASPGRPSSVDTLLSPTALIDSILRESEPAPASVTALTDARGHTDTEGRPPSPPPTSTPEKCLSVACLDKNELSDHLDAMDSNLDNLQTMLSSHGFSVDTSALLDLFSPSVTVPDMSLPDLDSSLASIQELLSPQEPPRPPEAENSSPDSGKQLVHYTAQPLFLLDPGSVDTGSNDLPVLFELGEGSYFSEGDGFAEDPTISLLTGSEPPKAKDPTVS

Turning to TCGATA, the binding signal in the experiment with FLI1 was 1.17 fold enrichment (6-mer frequency, TF over GST control); in the experiment with ELK1 it was 1.03 fold enrichment (6-mer frequency, TF over GST control); with GABPA it was 1.08 fold enrichment (6-mer frequency, TF over GST control); with ERG, 1.1 fold enrichment (6-mer frequency, TF over GST control); with ELF1, 1.11 fold enrichment (6-mer frequency, TF over GST control); with EHF, 1.12 fold enrichment (6-mer frequency, TF over GST control). Moreover, the binding signal was 1.12 fold enrichment (6-mer frequency, TF over GST control) with SPI1; 1.03 fold enrichment (6-mer frequency, TF over GST control) in the experiment with SPIB; 1.06 fold enrichment (6-mer frequency, TF over GST control) with ELK3; 1.05 fold enrichment (6-mer frequency, TF over GST control) with FEV; 1.07 fold enrichment (6-mer frequency, TF over GST control) in the experiment with ETV5; 1.35 fold enrichment (6-mer frequency, TF over GST control) with HSF1. Besides, the binding signal in the experiment with SPIC is 1.28 fold enrichment (6-mer frequency, TF over GST control); in the experiment with ELF4 it was 1.15 fold enrichment (6-mer frequency, TF over GST control); in the experiment with ELK4, 1.16 fold enrichment (6-mer frequency, TF over GST control); with ETV2, 1.16 fold enrichment (6-mer frequency, TF over GST control); in the experiment with CRX it was 1.24 fold enrichment (6-mer frequency, TF over GST control); in the experiment with ETV1, 1.03 fold enrichment (6-mer frequency, TF over GST control).

For the origin of these results see publication PMC7862700, “An all-to-all approach to the identification of sequence-specific readers for epigenetic DNA modifications on cytosine”.
